According to PubChem BioAssay (NCATS):
Values joined by “and” are separate entries in the source; they are usually repeats but may differ in a detail not shown here. Identical values can stand only once. Results filed as inconclusive are left out. A call without a number means that no potency is given here. Active and inactive are the calls of the source. Calls come from the whole dose curve; as a rule, active = well fitted inhibition curve with a large enough effect; inconclusive = small, poorly fitted or top-dose-only effect; inactive = flat fitted curve, though single readings scatter. Non-standard residues stand in square brackets, D forms with d. Residues, ends and D or L forms follow the SMILES beside them. Peptide text beside a SMILES is read from it. *: point of attachment. Sta = CC(C)C[C@H](N)[C@@H](O)CC(=O)O; Isovaleryl = CC(C)CC(=O)*

System: Zika virus NS2B-NS3 protease
Experiment: Primary screen GU AMC qHTS for Zika virus inhibitors (AID 1347154); note: nearly all actives have a fitted effect of over 70% in size
Details: Zika NS2B-NS3 unlinked protease, AMC fluorogenic substrate; series mostly up to 54.1 µM; activity change, negative = inhibition: at the top concentration
Source text: Avindra Nath, Ph.D., National Institute of Neurological Disorders and Stroke (NINDS), Bethesda, MD
Radhakrishnan Padmanabhan, Ph.D., Georgetown University (GU), Washington D.C.
Zika Virus causes congenital defects, including microcephaly and is associated with Guillain-Barre syndrome, eningoencephalitis and myelitis in infected adult. […] Using a target-based approach, we hope to establish a screening paradigm to uncover novel, cell-active NS2B-NS3 protease (Zika Virus) specific inhibitors from NCATS' collection of small molecules using qHTS.
Early Translation Branch (ETB)
National Center for Advancing Translational Sciences (NCATS), Rockville, MD
National Institute of Health (NIH), Bethesda, Maryland
Padmanabhan lab provided the NS2B hydrophilic domain and NS3 protease domain in a noncovalent complex used for the unlinked assay. Control compound aprotinin is obtained from Thermo Scientific (#78432; Waltham, Massachusetts). NS2B-NS3 AMC substrate (Bz-Nle-Lys-Arg-Arg-AMC; Nle-KRR-AMC) purchased from Bachem (#I-1995; Torrance, CA). Ac-VKTGKR-AMC purchased from Genscript or Bachem, Ac-FAAGKR-AMC purchased from Genscript, Ac-GLVKRR-AMC purchased from Genscript, Ac-LKKR-AMC purchased from Genscript.
GU AMC unlinked NS2B-NS3 protease qHTS protocol
Briefly, 3 microL of Zika virus unlinked NS2B-NS3 protease (25 nM for linked final concentration), in assay buffer (10 mM Tris-HCl pH 8.0 with 0.01% Tween 20) was dispensed into a 1,536-well solid-bottom black plate (Greiner Bio One, Monroe, NC). […] Plates were then read immediately on a ViewLux High-throughput CCD imager (PerkinElmer, Waltham, MA) equipped with standard UV fluorescence optics (340(30) nm excitation, 450(20) nm emission) then incubated (room temperature, protected from light) for 15 minutes (~20% conversion). The change in fluorescence intensity over the 15-minute reaction period was normalized against no-inhibitor and no-enzyme controls and the resulting percent inhibition data were fitted to a 4-parameter Hill equation. Aprotinin was used as the intraplate control.
Potency is the fitted concentration of half-maximal effect.

Structure (SMILES)	Potency	activity change, negative = inhibition
CN1C(C(=O)Nc2ccccn2)=C(O)c2sccc2S1(=O)=O	inactive	–
Nc1ccn([C@@H]2O[C@H](CO)[C@@H](O)C2O)c(=O)n1 (stereo not given in full)	–	10.4% (inactive)
NS(=O)(=O)c1cc(C(=O)O)c(NCc2ccco2)cc1Cl	inactive	–
Clc1ccc(C(Cn2ccnc2)OCc2ccsc2Cl)c(Cl)c1 (stereo not given)	–	-15.4% (inactive)
CCC(C)(Oc1ccc(C2(c3ccc(OC(C)(CC)C(=O)O)cc3)CCCCC2)cc1)C(=O)O (stereo not given)	–	-1.12% (inactive)
O=C(NC(Cc1cc(=O)[nH]c2ccccc12)C(=O)O)c1ccc(Cl)cc1 (stereo not given)	inactive	–
CCCCCCCCOc1ccccc1C(=O)Nc1ccc(C(=O)OCC[N+](C)(CC)CC)cc1	–	-3.64% (inactive)
Oc1ccc(OCc2ccccc2)cc1	inactive	–
COC1=C(OC)C(=O)C(CCCCCCCCCCO)=C(C)C1=O	inactive	–
CCN(CC)CCOc1ccc(Cc2ccccc2)cc1	inactive	–
O=C(O)c1cccnc1Nc1cccc(C(F)(F)F)c1	inactive	–
Nc1ncn([C@H]2C[C@H](O)[C@@H](CO)O2)c(=O)n1	inactive	–
CS(=O)(=O)OCCCCOS(C)(=O)=O	inactive	–
C[C@H](Cn1cnc2c(N)ncnc21)OCP(=O)(O)O	–	12.3% (inactive)
COCCCOc1ccnc(CS(=O)c2nc3ccccc3[nH]2)c1C (stereo not given)	inactive	–
COc1cc(OC)c(C(=O)CCCN2CCCC2)c(OC)c1	inactive	–
CC(C)c1ccc2oc3nc(N)c(C(=O)O)cc3c(=O)c2c1	15.8 µM (active)	–
CC(C)(S)[C@@H](N)C(=O)O	–	5.39% (inactive)
CC(=O)O[C@H]1C(=O)[C@@]2(C)C([C@H](OC(=O)c3ccccc3)[C@]3(O)C[C@H](OC(=O)[C@H](O)[C@@H](NC(=O)c4ccccc4)c4ccccc4)C(C)=C1C3(C)C)[C@]1(OC(C)=O)CO[C@@H]1C[C@@H]2O (stereo not given in full)	inactive	–
Nc1nc(N)c(N=O)c(OCC2CCCCC2)n1	–	-5.47% (inactive)

Structure (SMILES)	Potency	activity change, negative = inhibition
CC(C)c1ccc2c(c1)c(SC(C)(C)C)c(CC(C)(C)C(=O)O)n2Cc1ccc(Cl)cc1	–	-1.73% (inactive)
CC(C)Oc1ccc2c(=O)c(-c3ccccc3)coc2c1	inactive	–
c1cnc2cc3c(cc2n1)C1CNCC3C1	–	-1.87% (inactive)
CCCS(=O)c1ccc2nc(NC(=O)OC)[nH]c2c1 (stereo not given)	inactive	–
O=C(NCC1CCCCN1)c1cc(OCC(F)(F)F)ccc1OCC(F)(F)F (stereo not given)	inactive	–
COc1cc2c(N3CCN(C(=O)Nc4ccc(OC(C)C)cc4)CC3)ncnc2cc1OCCCN1CCCCC1	inactive	–
N=C(N)c1ccc2cc(OC(=O)c3ccc(N=C(N)N)cc3)ccc2c1	inactive	–
CN(C)CCc1c[nH]c2ccc(Cn3cncn3)cc12	–	5.81% (inactive)
Cc1ccc(NC(=O)c2ccc(CN3CCN(C)CC3)cc2)cc1Nc1nccc(-c2cccnc2)n1	inactive	–
COC(=O)C1=C(C)NC(C)=C(C(=O)OC(C)C)C1c1cccc2nonc12 (stereo not given)	inactive	–
COc1ccccc1N1CCN(CCN(C(=O)C2CCCCC2)c2ccccn2)CC1	–	0.766% (inactive)
CC[C@]1(O)C[C@H]2CN(CCc3c([nH]c4ccccc34)[C@@](C(=O)OC)(c3cc4c(cc3OC)N(C=O)[C@H]3[C@@](O)(C(=O)OC)[C@H](OC(C)=O)[C@]5(CC)C=CCN6CC[C@]43[C@@H]65)C2)C1	inactive	–
COC(=O)[C@H](Cc1ccccc1)NC(=O)[C@@H](N)CC(=O)O (H-Asp-Phe-OMe)	inactive	–
CC(C)CC(=O)N[C@H](C(=O)N[C@H](C(=O)N[C@@H](CC(C)C)[C@@H](O)CC(=O)N[C@@H](C)C(=O)N[C@@H](CC(C)C)[C@@H](O)CC(=O)O)C(C)C)C(C)C (Isovaleryl-VV[Sta]A[Sta]-OH)	inactive	–
CC(=O)N1CCN(c2ccc(OC[C@H]3CO[C@](Cn4ccnc4)(c4ccc(Cl)cc4Cl)O3)cc2)CC1	inactive	–
c1ccc2[nH]c(-c3cscn3)nc2c1	inactive	–
C=CCc1cc(OC)c(O)c(C(=O)NCCO)c1	–	-23.2% (inactive)
CNC[C@@H](O)[C@@H](O)[C@H](O)[C@H](O)CO	–	5.14% (inactive)
O=c1oc2cc(O)ccc2s1	–	-0.693% (inactive)
COc1cc2nc(N3CCN(C(=O)C4CCCO4)CC3)nc(N)c2cc1OC (stereo not given)	31.6 µM (active) and 24.1 µM (active)	–
